Bioassay records (PubChem BioAssay)
The list is not random: actives were taken first. Their share in the collection is about 10%.
RORg inh = qHTS for inhibitors of ROR gamma transcriptional activity. Nuclear receptor ROR-gamma (Mus musculus), P51450. Drosophila S2 Gal4-RORgamma UAS-luciferase reporter, 20 h. Potency, µM (titrated, usually from 53.6 µM), for the others: top-dose activity change, negative = inhibition, usual class: inhibitors. 310,000 compounds, 5.4% hits. AID 2551, 2010; also: % is scaled to controls: 0 for no effect and ±100 for the full control effect; nearly all actives have a fitted effect of over 60% in size
Target sequence (P51450 whole entry, looked up, the tested form may be a part): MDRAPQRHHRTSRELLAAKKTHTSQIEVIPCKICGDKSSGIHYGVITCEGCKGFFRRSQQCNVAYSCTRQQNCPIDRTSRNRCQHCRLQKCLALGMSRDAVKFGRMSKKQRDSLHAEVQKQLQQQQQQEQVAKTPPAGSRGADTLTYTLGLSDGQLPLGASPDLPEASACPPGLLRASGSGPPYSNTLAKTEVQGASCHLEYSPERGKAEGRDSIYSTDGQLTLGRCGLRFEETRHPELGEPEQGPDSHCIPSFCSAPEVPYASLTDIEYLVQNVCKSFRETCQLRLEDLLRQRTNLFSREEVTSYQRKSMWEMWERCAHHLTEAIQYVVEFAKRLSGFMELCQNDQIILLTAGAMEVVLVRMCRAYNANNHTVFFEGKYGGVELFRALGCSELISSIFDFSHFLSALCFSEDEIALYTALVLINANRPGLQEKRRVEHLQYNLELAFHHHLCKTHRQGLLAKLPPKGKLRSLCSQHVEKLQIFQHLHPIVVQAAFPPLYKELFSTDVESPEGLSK
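Drosophila Schneider cells stably carrying a metallothionein-driven Gal4 DBD–ROR gamma fusion and a UAS-Photinus luciferase reporter were exposed to compound for 1 hr, then induced with copper sulfate (700 uM final) for 20 hr at ambient temperature before luminescence reading.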
SW480 rereplic = A quantitative high throughput screen for small molecules that induce DNA re-replication in SW480 colon adenocarcinoma cells; AID 624297, 2012; SW480 DNA re-replication, Hoechst DNA content imaging, 48 h; Potency, µM (doses to about 46.1 µM), inactives show top-dose re-replication activation, most hits filed as activators; 340,000 compounds, 1.8% hits; also: % of control where 0% means no effect; nearly all actives have a fitted effect of over 55% in size
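First, 250 cells per well were seeded. Next, compound or vehicle (23 nL) was pinned in, plates sat 48 hr at 37 C. Finally Hoechst was added for 40 min before fluorescence scanning.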
ELG1 DNA repair = qHTS screen for small molecules that inhibit ELG1-dependent DNA repair in human embryonic kidney (HEK293T) cells expressing luciferase-tagged ELG1; Potency, µM (doses to about 46.1 µM), for inactives: top-dose activity change, negative = inhibition, most hits filed as inhibitors; HEK293T ELG1-luciferase reporter, luminescence, 16 h; DNA damage induced by 5-fluorouridine; AID 504467, 2011; 330,000 compounds, 2.3% hits; also: % is scaled to controls: 0 for no effect and ±100 for the full control effect; nearly all actives have a fitted effect of over 55% in size
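In this reporter screen, reduction of luminescence relative to DMSO vehicle indicated activity. Compounds and 5-fluorouridine were added together to 2,000 cells per well, incubated for 16 hr at 37 °C, then developed with ONE-Glo.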
MCF10A rereplic = A quantitative high throughput screen for small molecules that induce DNA re-replication in MCF 10a normal breast cells; MCF 10A DNA re-replication, Hoechst nuclear intensity, 48 h; Potency, µM (top dose mostly 46.1 µM), without a hit: top-dose activity, positive = re-replication, actives largely listed as activators; 350,000 compounds, 2.9% hits; AID 624296, 2012; also: % of control where 0% means no effect; nearly all actives have a fitted effect of over 50% in size
Gal4-VP16 FLuc = VP16 counterscreen qHTS for inhibitors of ROR gamma transcriptional activity; Potency, µM (highest dose often 53.6 µM), without a hit: top-dose activity, negative = inhibition, most hits filed as inhibitors; Drosophila S2 Gal4-VP16 UAS-luciferase, luminescence, 20 h; 310,000 compounds, 3.5% hits;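 also: Gal4-VP16 expression switched on by copper sulfate through the metallothionein promoter; % is scaled to controls: 0 for no effect and ±100 for the full control effect; nearly all actives have a fitted effect of over 50% in size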
An asterisk follows results filed as active; ? = inconclusive; . = not tested or not shown; [ ] = dose if it differs, or a comment. Calls follow the shape of the dose curve; as a rule, active = well fitted curve in the direction sought with a large enough effect; inconclusive = small, poorly fitted or top-dose-only effect, or another doubt; inactive = no such curve, though single readings can be large; an effect the other way counts as inactive or inconclusive. Potency is read from the fitted curve at half-maximal effect.

SMILES | RORg inh | SW480 rereplic | ELG1 DNA repair | MCF10A rereplic | Gal4-VP16 FLuc
O=C1C(=O)N(Cc2cccnc2)C(c2ccccn2)/C1=C(/O)c1ccccc1 (stereo not given) | 0.447µM* | 2.4% | -2.7% | 2.8% | -3.1%
Cc1cccc(NC(=O)N2CCCc3ccccc32)c1C | 4.3% | -7.1% | ? | 5.1% | -7.4%
Cc1ccc(CCC(=O)Nc2ccccc2F)s1 | 8.4% | 11.8% | ? | -1.3% | 16.4%[10 µM]
N#CC1=C(N)N2C(=C(C#N)C1c1cccc(Br)c1)Nc1ccccc12 (stereo not given) | ? | 14.6µM* | 2.91µM* | 20.6µM* | 12.6µM*
CCn1ncc(CN2CCCC(C(=O)c3cccc(OC(C)C)c3)C2)c1C (stereo not given) | 14.5% | -0.2% | 9.6% | 23.1µM* | -10.3%
Cc1cccc(NC(=S)N2CCN(c3cc(C)ccc3C)CC2)c1 | 3.98µM* | -2.6% | -9.2% | 3.3% | 5.62µM*
COc1ccc(NC(=O)Nc2ccc3c(c2)C(=O)N([C@H](C)CO)C[C@H](C)[C@@H](CN(C)S(=O)(=O)c2ccc(F)cc2)O3)cc1 | . | 15.3% | -24.4% | 11.9% | .
CCCCCC(=O)Nc1cccc(C2=NOC3(C2)C[C@@H](C(N)=O)N(C(=O)c2ccc(Cl)cc2)C3)c1 (stereo not given in full) | 40.2% | -1.1%[9.22 µM] | ? | ? | -0.8%
COc1ccc(C(=O)NC(=S)N2CCOCC2)cc1[N+](=O)[O-] | 2.24µM* | -4.8% | -1.4% | -0.7% | 2.82µM*
Cc1cccc2c1NC(=O)C2(c1ccc(O)cc1)c1ccc(O)cc1 | 10.0% | -18.4% | 1.9% | 22.5% | -6.2%
CCOC(=O)c1c(/N=C/N(C)C)sc(/C=N/Nc2ccccc2)c1-c1ccccc1Cl | 32.9% | 18.4µM* | 20.6µM* | 14.6µM* | -9.3%
CCCc1nc2ccccc2c(C(=O)OCC(=O)NCc2ccc3c(c2)OCO3)c1CC | ? | 9.5% | ? | 18.4µM* | -9.3%
Cc1cccc(C(=O)Nc2sc3c(c2C#N)CCCCC3)c1 | 7.94µM* | -4.5% | ? | 4.3% | ?
Nc1ncc(Br)cc1S(=O)(=O)Nc1cc(C(F)(F)F)cc(C(F)(F)F)c1 | -81.4% | 4.4% | ? | ? | 22.4µM*
CCCc1nc2ccccc2c(C(=O)OC(C)C(=O)NCc2ccc3c(c2)OCO3)c1CC (stereo not given) | 44.6% | ? | 20.6µM* | ? | -16.4%
CSc1ccc(/C=N/NC(=O)c2sccc2C)cc1 | 8.91µM* | -2.3% | ? | 12.1% | ?
CCCc1c(C)[nH]c2ccc(C(=O)O)cc2c1=S | 20.2% | 3.8% | 5.0% | -1.0% | -1.4%
Cc1ccc(CN2C(=O)C3CCCN3c3ncccc32)cc1 (stereo not given) | 31.4% | ? | -21.8% | 23.1µM* | -9.4%
O=C(Nc1ccccc1O)c1c(O)c2c([nH]c1=O)CCCC2 | -36.4% | 16.4µM* | ? | 20.6µM* | ?
CN1CCN(c2ncc3nc(-c4cccs4)c(=O)n(CCC#N)c3n2)CC1 | 0.708µM* | . | . | . | 6.31µM*
CC(=O)Nc1ccc(Nc2nc(C)c([N+](=O)[O-])c(Nc3ccc(NC(C)=O)cc3)n2)cc1 | ? | -4.5% | ? | 20.3% | -7.1%
CC(C)CNC(=S)Nc1ccc(S(N)(=O)=O)cc1 | -3.8% | -694.5% | 1.9% | -9.5% | -9.2%
O=S1(=O)c2ccc(Br)cc2N2CCC[C@@H]2CN1Cc1ccccc1 | . | 2.91µM* | ? | ? | .
Cc1cc(=O)[nH]c(-n2nc(C)c(Oc3ccccc3O)c2C)n1 | 4.47µM* | -2.8% | -22.2% | 17.3% | 11.2µM*
COCCNC(=O)Cn1c(=O)n(CCCCCC(=O)Nc2ccccc2)c(=O)c2sccc21 | 39.4% | -1.3% | ? | -1.2% | 7.2%
